The text below walks through data of PubChem BioAssay AID2284166 (EPA ToxCast).

The structures appear in SMILES notation. Inconclusive results are not listed. Calls of active or inactive are those of the source. The calls were made as follows: active = hit-call score of the fitted dose curve at least 0.9, where 1 is the maximum; inactive = score below 0.9.

The experiment deals with Neuropeptide Y receptor type 2 (Homo sapiens) (UniProt P49146). In words: ERF_FR_GPCR_hNPY2R: Eurofins (ERF) G Protein-Coupled Receptor (GPCR) Radioligand Binding LeadHunter Assay for human Neuropeptide Y Receptor Y2 Agoniam. As to the method: ERF_FR_GPCR_hNPY2R is a biochemical, single-readout assay that uses extracted gene-proteins in a cell-free assay. Measurements were taken 1 hour after chemical dosing in a 96-well plate. See Y2 Human Neuropeptide Y GPCR Binding (Agonist Radioligand) Assay, Cerep.ERF_FR_GPCR_hNPY2R is an assay component calculated from the ERF_FR_GPCR_hNPY2R assay. It is designed to measure radioligand binding using a type of binding reporter as detected by scintillation counting with radiometry technology.Data from the assay component ERF_FR_GPCR_hNPY2R was analyzed at the assay endpoint, ERF_FR_GPCR_hNPY2R, in the positive analysis fitting direction relative to DMSO as the negative control and baseline of activity. Using a type of binding reporter, gain-of-signal activity can be used to understand changes in binding as they relate to gene NPY2R. To generalize the intended target to other relatable targets, this assay endpoint is annotated to the gpcr intended target family, where the subfamily is neuropeptide Y.
Sequence of Neuropeptide Y receptor type 2 (Homo sapiens) (P49146 whole entry, looked up): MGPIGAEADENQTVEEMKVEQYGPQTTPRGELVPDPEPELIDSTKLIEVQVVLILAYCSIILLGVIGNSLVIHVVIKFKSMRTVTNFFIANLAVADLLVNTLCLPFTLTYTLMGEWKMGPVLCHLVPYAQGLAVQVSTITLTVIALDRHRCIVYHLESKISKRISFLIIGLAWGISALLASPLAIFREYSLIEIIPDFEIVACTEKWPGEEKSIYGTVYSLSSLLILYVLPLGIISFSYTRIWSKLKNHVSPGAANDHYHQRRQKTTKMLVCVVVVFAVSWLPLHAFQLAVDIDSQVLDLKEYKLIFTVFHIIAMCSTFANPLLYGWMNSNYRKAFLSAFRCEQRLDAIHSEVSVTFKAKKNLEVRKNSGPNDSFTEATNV
Human cells are incubated for 60 minutes at 37 C with [125I]peptide YY ligand (0.015 nM) and NYP as control inhibitor. Test Sample Requirements: Minimum for 1) Screen: 60 ul of 10 mM stock -OR- 1 mg (pre-weighed) for 10 uM final testing. 2) Dose Response: 90 ul of 10 mM stock -OR- 1 mg (pre-weighed) for a top concentration at 10 uM.
`O=C(/C=C/c1ccc(O)cc1)CC(=O)/C=C/c1ccc(O)cc1`: the compound was classed as inactive.
